Inconclusive results are not listed. Calls of active or inactive are those of the source. The call rests on the fitted dose curve; in most records, active means well fitted cell-killing curve with a large enough effect; inconclusive means small, poorly fitted or top-dose-only effect, or effect the other way; inactive means no such curve, though single readings can be large or run the other way.
Assay: Quantitative High-Throughput drug screen in 47 multiple myeloma cell lines against the NCATS MIPE library collection: Delta47_JCRB cell viability assay (AID 1918925; further: nearly all actives have a fitted effect of over 45% in size)
Conditions: Delta47 myeloma viability, CellTiter-Glo ATP, 48 h; series mostly up to 45.8 µM
Summary of the method: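 CellTiter-Glo luminescence (ATP) after 48 h compound exposure, 37C/5% CO2; 500 cells/well; MIPE 4.0 approved/investigational drugs pinned in; DMSO = 100%, media only = 0% viability.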
Potency means the concentration at half of the fitted maximal effect.

| SMILES | Potency |
| --- | --- |
| CC(O)=C(C#N)C(=O)Nc1ccc(C(F)(F)F)cc1 | 18.7 µM (active) |
| O=C(Nc1ccccc1)Nc1ccc(-c2ccc(C(=O)[C@H]3CCC[C@H]3C(=O)O)cc2)cc1 | inactive |
| CCC(=C(c1ccc(O)cc1)c1ccc(OCCNC)cc1)c1ccccc1 | 5.9 µM (active) |
| COc1ccc2nc3cc(Cl)ccc3c(Nc3cc(CN4CCCC4)c(O)c(CN4CCCC4)c3)c2n1 | 16.6 µM (active) |
| CCOC(=O)[C@@H](N)CCC(=O)N[C@@H](CSCc1ccccc1)C(=O)N[C@@H](C(=O)OCC)c1ccccc1 | 26.4 µM (active) |
| O=C1NC(=O)C(=Cc2ccc(-c3ccc(F)cc3O)o2)S1 | 0.418 µM (active) |
| CON(C)C(=O)N1N=C(c2cc(F)ccc2F)S[C@]1(CCCN)c1ccccc1 | inactive |
| CCN(CC)CCCCNc1nc2cc(Cl)c(Cl)cc2nc1-c1ccc(-c2cccs2)s1 | 7.43 µM (active) |
| CN(CC=CC#CC(C)(C)C)Cc1cccc2ccccc12 | inactive |
| CN1CCN2c3ncccc3Cc3ccccc3C2C1 (stereo unspecified) | inactive |
| Fc1ccc(C(c2ccc(F)cc2)N2CCN(CC=Cc3ccccc3)CC2)cc1 | inactive |
| O=C(O)C1=NC(C(=O)O)CC(C=CN2c3cc(O)c(OC4OC(CO)C(O)C(O)C4O)cc3CC2C(=O)O)=C1 (stereo unspecified) | inactive |
| C[C@H]1[C@H](O)O[C@@H]2O[C@@]3(C)CC[C@@H]4[C@H](C)CC[C@@H]1[C@@]24OO3 | 5.9 µM (active) |
| CCCCCCOC(=O)N=C(N)c1ccc(NCc2nc3cc(C(=O)N(CCC(=O)OCC)c4ccccn4)ccc3n2C)cc1 | 16.6 µM (active) |
| Cn1cc(-c2ccc3nnc(Sc4ccc5ncccc5c4)n3n2)cn1 | 0.469 µM (active) |
| CC(NCCc1ccc(O)cc1)C(O)c1ccc(O)cc1 (stereo unspecified) | inactive |
| COc1cccc(OC)c1-c1cc(C(=O)NC2(C(=O)O)C3CC4CC(C3)CC2C4)nn1-c1ccnc2cc(Cl)ccc12 (stereo unspecified) | inactive |
| N=C1SC(=Cc2ccc(-c3ccc4c(c3)C(=O)NC4=O)o2)C(=O)N1c1ccc(Br)cc1 | inactive |
| CN(C)CCN(Cc1ccc(Cl)cc1)c1ccccn1 | 9.35 µM (active) |
| CCNC(=O)CCCC=CC[C@@H]1[C@H](C=CC(O)CCc2ccccc2)[C@@H](O)C[C@@H]1O (stereo partly specified) | inactive |
| CC[C@H](NC(=O)[C@H](C)NC)C(=O)N1C[C@@H](O)C[C@H]1Cc1c(-c2[nH]c3cc(F)ccc3c2C[C@H]2C[C@H](O)CN2C(=O)[C@H](CC)NC(=O)[C@H](C)NC)[nH]c2cc(F)ccc12 | 16.6 µM (active) |

Source: PubChem BioAssay (NCATS)
